Test results: PubChem BioAssay AID748 (Sanford-Burnham Center for Chemical Genomics, 2007)
The campaign covered roughly 96,000 compounds. About 100 (0.1%) were called active.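 Rule for the calls: active = displacement above 50% at 20 µM plus a fluorescence interference ratio under 1.5; inactive = the rest.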 The list comes from a sample in which actives are over-represented; it also holds similar structures and randomly drawn compounds. Entries with a potency or affinity are not part of this list.

What follows are compounds tested against Bcl-2-like protein 10 (Homo sapiens) (UniProt Q9HD36) (assay: displacers of TR3 peptide from Bcl-B, primary screen, selectivity assay for Bfl-1 inhibitor project, biochemical, fluorescence polarization, FITC-TR3 peptide (AID 748;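 note: plate controls were wells without compound for no effect and wells lacking Bcl-B protein for full effect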)). Details: FP displacement of FITC-TR3 peptide from Bcl-B; at 20 µM; active compounds read high.

displacement, inactive:
O=C(Nc1nc(-c2ccccn2)cs1)C1CC1 -5.8%
O=C1c2sc3nc4ccccc4n3c2C(=O)N1c1ccccc1Cl 0.8%
O=c1[nH][nH]c2nc(C(F)(F)F)cc(C(F)(F)F)c12 -9.8%
Cc1ccc(C(=O)NC2CCCc3ccccc32)o1 (configuration not stated) 1.5%
COc1cc(C2N(c3ccccn3)C(=O)C3CCCN32)cc(OC)c1OC (configuration not stated) 6.8%
O=C(NCCO)c1ccc2nc(-c3ccco3)c(-c3ccco3)nc2c1 26.6%
Cc1nn(C)cc1CNC(=O)c1cccc(Cl)c1 3.4%
Cc1c(C#N)c2ccccc2n1CC(=O)NC(C)c1ccccc1 (configuration not stated) 2.1%
Cn1c(=O)[nH]c(=O)c2c1nc(Br)n2Cc1ccccc1Cl -0.4%
CSc1ccc(S(=O)(=O)Nc2ccc3c4c(cccc24)CC3)cc1 0.8%
COC(=O)c1ccccc1NC(=O)c1cc2ncc(Br)cn2n1 1.3%
Cc1ccc(NC(=O)CCc2ccc(S(=O)(=O)N3CCOCC3)cc2)c(C)c1 13.6%
COc1ccccc1OCC(=O)NCc1ccco1 2.1%
Cc1ccc(-c2csc(N3N=C(c4ccccc4)/C(=C\c4ccc(N(C)C)cc4)C3=O)n2)cc1 -1.8%
CCC(=O)Nc1cccc(Br)c1 -1.7%
COc1ccc(N2Cc3cccc(C(=O)N4CCOCC4)c3C2=O)cc1 4.6%
Cc1ccc(CNC(=O)CCn2nc(-c3ccc(Cl)cc3)ccc2=O)cc1 -8.8%
CCn1c(NN)nc2sc3c(c2c1=O)CCC3 -124%
Cc1nnc(-c2cccc(Br)c2)c2cn(-c3ccccc3Cl)nc12 7.2%
Cc1cccc(Nc2nc(N)nc(CN3CCN(Cc4ccc5c(c4)OCO5)CC3)n2)c1 -2.8%
Cc1cccc(-n2nnc(C(=O)NCc3ccc4c(c3)OCO4)c2N)c1 -4.7%
Cc1nc2sc3c(c2c(=O)[nH]1)CCC3 -1.1%
CCCNC(=O)c1c(N)n(-c2ccc3c(c2)OCO3)c2nc3ccccc3nc12 8.6%
O=C(CCN1Cc2ccccc2C1)c1ccc2c(c1)OCCO2 0.8%
Brc1ccc(C2Nc3cccc4cccc(c34)N2)o1 17.6%
Cc1c(Cl)cccc1-n1c(SCC(=O)NCc2ccccc2Cl)nnc1-c1ccncc1 -10.8%
Cc1ccc(S(=O)(=O)N2CCN(C3CCN(Cc4ccccc4)CC3)CC2)cc1 6.6%
